Several values for one entry are separate records, joined by “and”; a condition that tells them apart may be missing. Equal values may be shown once. Inconclusive results are not listed. Activity calls are given as the source filed them. Unless noted, the call rests on the fitted dose curve; in most records, active means well fitted curve in the direction sought with a large enough effect in the repeat runs; inconclusive means weak or mixed curves; inactive means no such curve, though single readings can be large; an effect the other way counts as inactive or inconclusive.
Tests used:
[1] = qHTS assay for small molecule agonists of the p53 signaling pathway (AID 651631; calls by dose curve; further: nearly all actives have a fitted effect of over 15% in size; further: potency means the concentration at half of the fitted maximal effect)
Outline: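 We treat p53RE-bla HCT-116 cells with compounds for 16 h at 37 °C, add LiveBLAzer B/G FRET substrate for 2 h at room temperature, and measure fluorescence intensity.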

[2] = qHTS assay for small molecules that induce genotoxicity in human embryonic kidney cells expressing luciferase-tagged ATAD5 (AID 651632); further: nearly all actives have a fitted effect of over 15% in size
Outline: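 A rise in luciferase signal from ATAD5-tagged HEK293T cells marks genetic stress. Cells were exposed to compounds for 16 hr at 37C, 5% CO2, then luciferase was quantified after a 30 min room-temperature incubation with Amplite.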

[3] = qHTS assay for small molecule agonists of the p53 signaling pathway - cell viability (AID 651633; calls by dose curve;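 further: p53RE-bla HCT reporter cells with a stable beta-lactamase p53 reporter; series mostly up to about 83 µM; nearly all actives have a fitted effect of over 30% in size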)
Outline: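 Viability counter-read: CellTiter-Glo luminescence (30 min, room temperature) in the same p53RE-bla plates. These plates had been exposed to compounds for 16 h at 37 C.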

[4] = qHTS assay for small molecules that induce genotoxicity in human embryonic kidney cells expressing luciferase-tagged ATAD5 - cell viability (AID 651634; calls by dose curve; further: nearly all actives have a fitted effect of over 25% in size)
Outline: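 Cytotoxicity counter-readout: after 15.5 hr compound treatment at 37C, live-cell protease activity in ATAD5-luciferase HEK293T cells measured by CellTiter-Fluor fluorescence, 30 min development at 37C.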

[5] = qHTS assay to test for compound auto fluorescence at 590 nm (red) in HepG2 cells (AID 720674)
Outline: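 1 hr compound incubation on HepG2 cells, 37 C, 5% CO2; plate read ex 540 nm / em 590 nm; intensities reported as Rose Bengal sodium equivalents.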

[6] = qHTS assay to test for compound auto fluorescence at 535 nm (green) in HepG2 cells (AID 720675)
[7] = qHTS assay to test for compound auto fluorescence at 460 nm (blue) in HEK293 cells (AID 720678)
Outline: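 Measured: blue fluorescence (Ex 405/Em 460 nm) of compound-treated HEK293 cells, incubated overnight at 37C with 5% CO2 and scaled to triamterene equivalents.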

[8] = qHTS assay to test for compound auto fluorescence at 535 nm (green) in HEK293 cells (AID 720680)
[9] = qHTS assay to test for compound auto fluorescence at 460 nm (blue) in HEK293 cell free culture (AID 720681)
Outline: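 Blue fluorescence (Ex 405/Em 460 nm, triamterene-equivalent) was read immediately after pin transfer of compound or DMSO into medium (DMEM, 10% FBS) without cells.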

[10] = qHTS assay to test for compound auto fluorescence at 535 nm (green) in HEK293 cell free culture (AID 720682)
Outline: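 Green-channel intensity (Ex/Em 485/535 nm) was recorded from compound-treated wells containing only DMEM with 10% FBS. Fluorescein provided the equivalency standard.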

[11] = qHTS assay to test for compound auto fluorescence at 590 nm (red) in HEK293 cell free culture (AID 720683)
Outline: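 Red-channel autofluorescence of compounds in culture medium (DMEM, 10% FBS), no cells, measured at 540/590 nm. Rose Bengal sodium is the reference fluorophore for equivalence.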

[12] = qHTS assay to test for compound auto fluorescence at 590 nm (red) in HepG2 cell free culture (AID 720684)
Outline: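 Cell-free; medium MEM + 10% FBS; compound or DMSO added by pintool; read Ex 540/Em 590 nm; Rose Bengal sodium as red reference fluorophore.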

[13] = qHTS assay to test for compound auto fluorescence at 460 nm (blue) in HepG2 cell free culture (AID 720685)
Outline: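 Cell-free plates of MEM plus 10% FBS received 23 nL compound or DMSO vehicle; blue-channel (405/460 nm) intensity scored against triamterene as reference fluorophore.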

[14] = qHTS assay to test for compound auto fluorescence at 535 nm (green) in HepG2 cell free culture (AID 720686)
[15] = qHTS assay to test for compound auto fluorescence at 460 nm (blue) in HepG2 cells (AID 720687)
Outline: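 Blue-channel autofluorescence (Ex/Em 405/460 nm, triamterene-equivalent) was measured after 1 hr compound exposure at 37 C, 5% CO2. Cells were HepG2, plated overnight at 37 C in MEM plus 10% FBS.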

[16] = target: Glucocorticoid receptor (Homo sapiens) (UniProt P04150); experiment: qHTS assay to identify small molecule agonists of the glucocorticoid receptor (GR) signaling pathway (AID 720691; active means well fitted activation curve with a large enough effect in the signal ratio in the repeat runs, not every such curve was filed as active; the % refers to the signal ratio)
Outline: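 Agonist-mode qHTS in HeLa cells stably expressing a glucocorticoid-response-element beta-lactamase reporter. Fluorescence intensity read with FRET substrate (2 h, room temperature) after 18 h compound treatment at 37 C.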

[17] = target: Glucocorticoid receptor (Homo sapiens) (UniProt P04150); experiment: qHTS assay to identify small molecule antagonists of the glucocorticoid receptor (GR) signaling pathway (AID 720692; active means well fitted inhibition curve with a large enough effect in the signal ratio in the repeat runs, not every such curve was filed as active; the % refers to the signal ratio; further: potency means the concentration at half of the fitted maximal effect)
Outline: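 Inhibition of dexamethasone-driven (5 nM final) beta-lactamase expression was measured in GRE-reporter HeLa cells over 18 h at 37C. Fluorescence was read after 2 h with the B/G FRET substrate at room temperature.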

[18] = qHTS assay for small molecule disruptors of the mitochondrial membrane potential - cell viability (AID 720634; calls by dose curve;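 further: human HepG2 liver cancer cells; series mostly up to about 83 µM; nearly all actives have a fitted effect of over 20% in size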)
Outline: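 Cytotoxicity was quantified from ATP content by CellTiter-Glo luminescence in the same wells as the MMP dye read-out. HepG2 (2,000 cells/well) were plated overnight and exposed to compounds for 1 hr at 37 C.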

[19] = qHTS assay for small molecule disruptors of the mitochondrial membrane potential (AID 720635)
Outline: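 Mitochondrial membrane potential tracked with Mito-MPS dye, red aggregates (ex 540/em 590 nm) against green monomers (ex 490/em 535 nm). Compound treatment 1 hr at 37C, dye 30 min in HepG2.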

[20] = qHTS assay to test for compound auto fluorescence at 590 nm (red) in HEK293 cells (AID 720679)
Outline: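 Using HEK293 cells at 2,000 per well, the screen added 23 nL of each compound after cell attachment and incubated overnight (37C, 5% CO2). The plate reader then captured red-label fluorescence, Ex/Em 540/590nm.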

Measured: Potency

Chain of Glucocorticoid receptor (Homo sapiens) (P04150 whole entry, looked up): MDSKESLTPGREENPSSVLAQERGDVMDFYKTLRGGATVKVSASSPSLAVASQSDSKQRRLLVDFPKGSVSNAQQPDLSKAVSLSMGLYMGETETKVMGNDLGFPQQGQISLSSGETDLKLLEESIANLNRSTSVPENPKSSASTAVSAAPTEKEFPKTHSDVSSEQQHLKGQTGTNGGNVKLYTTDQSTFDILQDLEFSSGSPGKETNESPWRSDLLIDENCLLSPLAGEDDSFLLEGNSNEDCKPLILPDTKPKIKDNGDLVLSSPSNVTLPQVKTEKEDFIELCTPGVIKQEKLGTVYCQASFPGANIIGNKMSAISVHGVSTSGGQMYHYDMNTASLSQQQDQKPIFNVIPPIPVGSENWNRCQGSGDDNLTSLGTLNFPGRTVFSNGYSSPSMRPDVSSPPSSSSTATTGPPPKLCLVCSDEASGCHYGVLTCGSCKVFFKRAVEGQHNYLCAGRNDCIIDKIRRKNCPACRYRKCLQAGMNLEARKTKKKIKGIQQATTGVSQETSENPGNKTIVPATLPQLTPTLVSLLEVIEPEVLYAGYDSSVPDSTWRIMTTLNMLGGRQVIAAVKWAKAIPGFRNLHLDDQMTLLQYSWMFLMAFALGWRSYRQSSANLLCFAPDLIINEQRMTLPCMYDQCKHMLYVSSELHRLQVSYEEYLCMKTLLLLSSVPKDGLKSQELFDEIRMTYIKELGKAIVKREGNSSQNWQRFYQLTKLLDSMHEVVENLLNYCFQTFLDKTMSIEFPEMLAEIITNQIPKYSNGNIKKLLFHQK

Oc1c(Cl)ccc(Cl)c1Cl
not listed: [18] | [19] | [20]
inactive: all other assays above

O=C(O)CCCC(=O)O
not listed: [20]
inactive: all other assays above

O=C(O)c1cc(=O)[nH]c(=O)[nH]1
not listed: [4] | [13]
inactive: all other assays above

C=CN1CCCC1=O
not listed: [16] | [17] | [19]
inactive: all other assays above

CCCCCCCC/C=C\CCCCCCCC(=O)O
not listed: [17]
inactive: all other assays above

CCCCCC=O
not listed: [13] | [16] | [17] | [18] | [19]
inactive: all other assays above

C[C@]12CC[C@@H]3c4ccc(O)cc4CC[C@H]3[C@@H]1CC[C@@H]2O
active: [1] 13.3 µM and 19.3 µM and 9.69 µM | [17] 4.25 µM and 2.18 µM
not listed: [4] | [13] | [16] | [19]
inactive: all other assays above

C=CCOC(=O)C(=C)C
not listed: [13]
inactive: all other assays above

From PubChem BioAssay (Tox21)
